Results taken from PubChem BioAssay AID1159580 (chemical genetic matrix, 2015).
The whole screen tested about 5,500 compounds, of which about 2,000 (36%) were called active. Inconclusive results (about 18%) are left out. Cut-off read from the data, not from the text of the source: active = normalized growth mostly below about 0.91 (no sharp cut-off); inconclusive = no clear call, values can overlap the other calls; inactive = mostly above about 0.92. This is one part of the list.

Assay: chemical genetic growth profiling, strain panel (AID 1159580);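 note: tested at 20 µM; growth read once vehicle control cultures reached saturation at 30 °C; 1 = growth at the plate median or of vehicle wells; lower values mean less growth of the strain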
Details: growth OD

SMILES: CC(C)=CCCC1(C)C=Cc2c(O)c3c(c(CC=C(C)C)c2O1)OC12C(=CC4CC1C(C)(C)OC2(C/C=C(/C)C(=O)O)C4=O)C3=O (stereo not drawn)
- normalized growth (S. cerevisiae deletion strains, locus YJL187C, strain SWE1, hits give low values): 0.851 (active)
- normalized growth (S. cerevisiae deletion strains, locus YJR043C, strain POL32, hits give low values): 0.821 (active)
- normalized growth (S. cerevisiae deletion strains, locus YJR066W, strain TOR1, hits give low values): 0.825 (inactive)
- normalized growth (S. cerevisiae deletion strains, locus YKL009W, strain mrt4, hits give low values): 0.965 (inactive)
- normalized growth (S. cerevisiae deletion strains, locus YKL068W, hits give low values): 0.943 (inactive)
- normalized growth (S. cerevisiae deletion strains, locus YKL085W, strain MDH1 (second series), hits give low values): 0.925 (active)
- normalized growth (S. cerevisiae deletion strains, locus YKL085W, strain MDH1, hits give low values): 0.925 (active)
- normalized growth (S. cerevisiae deletion strains, locus YKL160W, strain elf1, hits give low values): 0.842 (active)
- normalized growth (S. cerevisiae deletion strains, locus YKR001C, strain vps1, hits give low values): 0.628 (active)
- normalized growth (S. cerevisiae deletion strains, locus YKR026C, strain gcn3, hits give low values): 0.973 (inactive)
- normalized growth (S. cerevisiae deletion strains, locus YKR091W, strain srl3, hits give low values): 0.96 (inactive)
- normalized growth (S. cerevisiae deletion strains, locus YLL001W, strain dnm1, hits give low values): 0.881 (active)
- normalized growth (S. cerevisiae deletion strains, locus YLL026W, hits give low values): 0.888 (active)
- normalized growth (S. cerevisiae deletion strains, locus YLL041C, strain sdh2, hits give low values): 0.958 (inactive)
- normalized growth (S. cerevisiae deletion strains, locus YLR027C, strain aat2, hits give low values): 0.827 (active)
- normalized growth (S. cerevisiae deletion strains, locus YLR039C, strain RIC1, hits give low values): 0.873 (inactive)
- normalized growth (S. cerevisiae deletion strains, locus YLR058C, strain SHM2, hits give low values): 0.884 (active)
- normalized growth (S. cerevisiae deletion strains, locus YLR102C, strain apc9, hits give low values): 0.97 (inactive)
- normalized growth (S. cerevisiae deletion strains, locus YLR113W, strain HOG1, hits give low values): 0.685 (active)
- normalized growth (S. cerevisiae deletion strains, locus YLR221C, strain rsa3, hits give low values): 0.871 (active)
- normalized growth (S. cerevisiae deletion strains, locus YLR258W, strain gsy2, hits give low values): 0.861 (active)
- normalized growth (S. cerevisiae deletion strains, locus YLR262C, strain YPT6 (second series), hits give low values): 0.685 (active)
- normalized growth (S. cerevisiae deletion strains, locus YLR262C, strain YPT6, hits give low values): 0.783 (inactive)
- normalized growth (S. cerevisiae deletion strains, locus YLR268W, strain sec22, hits give low values): 0.84 (active)
- normalized growth (S. cerevisiae deletion strains, locus YLR320W, strain mms22, hits give low values): 0.732 (active)
- normalized growth (S. cerevisiae deletion strains, locus YLR330W, strain CHS5, hits give low values): 0.756 (active)
- normalized growth (S. cerevisiae deletion strains, locus YLR342W, strain FKS1 (second series), hits give low values): 0.703 (active)
- normalized growth (S. cerevisiae deletion strains, locus YLR342W, strain FKS1, hits give low values): 0.854 (active)
- normalized growth (S. cerevisiae deletion strains, locus YLR357W, strain rsc2, hits give low values): 1.02 (inactive)
- normalized growth (S. cerevisiae deletion strains, locus YLR370C, strain arc18, hits give low values): 0.984 (inactive)
- normalized growth (S. cerevisiae deletion strains, locus YLR371W, strain rom2, hits give low values): 0.955 (inactive)
- normalized growth (S. cerevisiae deletion strains, locus YLR384C, strain iki3, hits give low values): 0.989 (inactive)
- normalized growth (S. cerevisiae deletion strains, locus YLR418C, strain cdc73, hits give low values): 0.487 (active)
- normalized growth (S. cerevisiae deletion strains, locus YML016C, strain PPZ1, hits give low values): 0.963 (inactive)
- normalized growth (S. cerevisiae deletion strains, locus YML032C, strain rad52, hits give low values): 0.879 (active)
- normalized growth (S. cerevisiae deletion strains, locus YML120C, strain ndi1, hits give low values): 0.855 (active)
- normalized growth (S. cerevisiae deletion strains, locus YML124C, strain tub3, hits give low values): 0.979 (inactive)
- normalized growth (S. cerevisiae deletion strains, locus YMR058W, strain fet3, hits give low values): 0.507 (active)
- normalized growth (S. cerevisiae deletion strains, locus YMR078C, strain ctf18, hits give low values): 0.98 (inactive)
- normalized growth (S. cerevisiae deletion strains, locus YMR125W, strain sto1, hits give low values): 0.938 (inactive)
- normalized growth (S. cerevisiae deletion strains, locus YMR129W, hits give low values): 0.951 (inactive)
- normalized growth (S. cerevisiae deletion strains, locus YMR205C, strain PFK2, hits give low values): 0.623 (active)
- normalized growth (S. cerevisiae deletion strains, locus YMR223W, strain ubp8, hits give low values): 0.853 (active)
- normalized growth (S. cerevisiae deletion strains, locus YMR231W, strain pep5, hits give low values): 0.911 (active)
- normalized growth (S. cerevisiae deletion strains, locus YMR263W, strain SAP30, hits give low values): 0.947 (inactive)
- normalized growth (S. cerevisiae deletion strains, locus YMR307W, strain GAS1, hits give low values): 0.571 (active)
- normalized growth (S. cerevisiae deletion strains, locus YNL067W, strain RPL9B, hits give low values): 0.93 (inactive)
- normalized growth (S. cerevisiae deletion strains, locus YNL071W, strain lat1, hits give low values): 0.324 (active)
- normalized growth (S. cerevisiae deletion strains, locus YNL153C, strain GIM3, hits give low values): 0.923 (inactive)
- normalized growth (S. cerevisiae deletion strains, locus YNL183C, strain NPR1, hits give low values): 0.8 (active)
- normalized growth (S. cerevisiae deletion strains, locus YNL209W, strain ssb2, hits give low values): 0.76 (active)
- normalized growth (S. cerevisiae deletion strains, locus YNL233W, strain BNI4, hits give low values): 0.772 (active)
- normalized growth (S. cerevisiae deletion strains, locus YNL248C, strain rpa49, hits give low values): 0.976 (inactive)
- normalized growth (S. cerevisiae deletion strains, locus YNL250W, strain rad50, hits give low values): 0.952 (inactive)
- normalized growth (S. cerevisiae deletion strains, locus YNL271C, strain bni1, hits give low values): 0.981 (inactive)
- normalized growth (S. cerevisiae deletion strains, locus YNL298W, strain CLA4, hits give low values): 0.976 (inactive)
- normalized growth (S. cerevisiae deletion strains, locus YNL307C, strain MCK1, hits give low values): 0.382 (active)
- normalized growth (S. cerevisiae deletion strains, locus YNL322C, strain KRE1 (second series), hits give low values): 0.964 (inactive)
- normalized growth (S. cerevisiae deletion strains, locus YNR049C, strain mso1, hits give low values): 0.978 (inactive)
- normalized growth (S. cerevisiae deletion strains, locus YNR052C, strain pop2, hits give low values): 0.928 (inactive)
- normalized growth (S. cerevisiae deletion strains, locus YOL012C, strain htz1): 0.349 (inactive)
- normalized growth (S. cerevisiae deletion strains, locus YOL147C, strain pex11, hits give low values): 0.929 (active)
- normalized growth (S. cerevisiae deletion strains, locus YOR001W, strain rrp6, hits give low values): 0.918 (inactive)
- normalized growth (S. cerevisiae deletion strains, locus YOR061W, strain CKA2, hits give low values): 0.785 (active)
- normalized growth (S. cerevisiae deletion strains, locus YOR069W, strain VPS5, hits give low values): 0.975 (inactive)
- normalized growth (S. cerevisiae deletion strains, locus YOR070C, strain gyp1, hits give low values): 0.796 (active)
- normalized growth (S. cerevisiae deletion strains, locus YOR080W, strain dia2, hits give low values): 0.982 (inactive)
- normalized growth (S. cerevisiae deletion strains, locus YOR083W, strain WHI5, hits give low values): 0.842 (active)
- normalized growth (S. cerevisiae deletion strains, locus YOR106W, strain vam3, hits give low values): 0.662 (active)
- normalized growth (S. cerevisiae deletion strains, locus YOR136W, strain idh2, hits give low values): 0.958 (inactive)
- normalized growth (S. cerevisiae deletion strains, locus YOR144C, strain elg1, hits give low values): 0.946 (inactive)
- normalized growth (S. cerevisiae deletion strains, locus YOR184W, strain ser1, hits give low values): 0.64 (active)
- normalized growth (S. cerevisiae deletion strains, locus YOR231W, strain MKK1, hits give low values): 0.884 (inactive)
- normalized growth (S. cerevisiae deletion strains, locus YOR265W, strain rbl2, hits give low values): 0.886 (active)
- normalized growth (S. cerevisiae deletion strains, locus YOR270C, strain vph1, hits give low values): 0.632 (active)
- normalized growth (S. cerevisiae deletion strains, locus YOR290C, strain snf2, hits give low values): 0.836 (active)
- normalized growth (S. cerevisiae deletion strains, locus YOR316C, strain cot1, hits give low values): 0.97 (inactive)
- normalized growth (S. cerevisiae deletion strains, locus YPL051W, strain arl3, hits give low values): 0.764 (active)
- normalized growth (S. cerevisiae deletion strains, locus YPL078C, strain atp4, hits give low values): 0.885 (active)
- normalized growth (S. cerevisiae deletion strains, locus YPL106C, strain sse1, hits give low values): 1.01 (inactive)
- normalized growth (S. cerevisiae deletion strains, locus YPL240C, strain hsp82, hits give low values): 0.908 (active)
- normalized growth (S. cerevisiae deletion strains, locus YPL256C, strain CLN2, hits give low values): 0.816 (active)
- normalized growth (S. cerevisiae deletion strains, locus YPR119W, strain clb2, hits give low values): 0.988 (inactive)
- normalized growth (S. cerevisiae deletion strains, locus YPR141C, strain kar3, hits give low values): 0.982 (inactive)
- normalized growth (S. cerevisiae deletion strains, locus YPR163C, strain tif3, hits give low values): 0.9 (active)
- normalized growth (S. cerevisiae deletion strains, locus YPR167C, strain met16, hits give low values): 0.91 (active)
- normalized growth (S. cerevisiae deletion strains, strain wtn01, hits give low values): 0.868 (active)
- normalized growth (S. cerevisiae strains, strain wild type, hits give low values): 0.78 (active)
